# Measurements taken from PubChem BioAssay (Tox21).
# The source made the active and inactive calls. Calls follow the shape of the dose curve; as a rule, active = well fitted curve in the direction sought with a large enough effect in the repeat runs; inconclusive = weak or mixed curves; inactive = flat fitted curve, though single readings scatter.
# Assay: qHTS assay to test for compound auto fluorescence at 535 nm (green) in HepG2 cells (AID 720675)
# Settings: green autofluorescence 485/535 nm, 1 h; series mostly up to 91.3 µM; fluorescence, % of fluorescein control: at the top concentration
# Excerpt: National Center for Advancing Translational Sciences [NCATS]
# NIH Chemical Genomics Center [NCGC]
# U.S. Environmental Protection Agency [EPA]
# National Institutes of Environmental Health Sciences [NIEHS]
# National Toxicology Program [NTP]
# U.S. Food and Drug Administration [FDA]
# Compound auto fluorescence often interferes with screening of the compound library against various biological targets and signaling pathways. Some of these compounds may have fluorophoric properties. Such properties may interfere with the assay outputs resulting in false positives and/or negatives. To decrease such complications and ensure the compound activities are relevant in terms of biological response, the Tox21 10K compound library was screened for auto fluorescence.
# From the fluorophores used as reporter signals in our screening assays, the auto fluorescence equivalencies of compounds against three fluorophores have been evaluated: Triamterene, Fluorescein and Rose Bengal sodium for blue, green and red fluorescence, respectively. The fluorescence intensities were measured using Excitation/Emission wavelengths at 405/460nm, 485/535nm and 540/590nm for blue, green and red labels, respectively. This assay includes the green fluorescence data.
# Tox21 Assay Protocol Summary:
# 2,000 HepG2 cells in 5 uL of culture medium (MEM containing 10% FBS) per well were dispensed into black wall/clear bottom 1536-well plates using a Multidrop Combi Dispenser (ThermoFisher Scientific, Waltham, MA). The assay plates were incubated overnight at 37 C to allow cell attachment to the well bottom, followed by the transfer of 23 nL compound or DMSO vehicle by a pintool work station (Kalypsys , San Diego, CA). After the assay plates were incubated for 1 hr at 37 C and 5% CO2, fluorescence intensities in the assay plates were measured by an Envision (PerkinElmer, Shelton, CT) plate reader using three labels for measuring blue, green and red fluorescence at […] 460, 535 and 590 nm respectively.
# % is scaled to controls: 0 for no effect and ±100 for the full control effect.
Compound,"fluorescence, % of fluorescein control",outcome
CC(C)=CCC/C(C)=C/C#N,0.0743% [at 95.7 µM] (inactive),–
CC1CCC(CO)CC1 (stereo not given),0.0374% [at 95.7 µM] (inactive),–
CCCc1nn(C)c2c(=O)[nH]c(-c3cc(S(=O)(=O)N4CCN(C)CC4)ccc3OCC)nc12,0.0338% [at 46 µM] (inactive),–
CCCCc1nc(Cl)c(CO)n1Cc1ccc(-c2ccccc2-c2nn[nH]n2)cc1,0.0003% [at 46 µM] (inactive),–
O=CN(CCO)CCO,-0.0016% (inactive),–
OCCCCCO,-0.0123% [at 95.7 µM] (inactive),–
CCN(Cc1ccccc1)c1ccccc1,-0.0049% (inactive),–
O=C1NC(=O)C2CC=CCC12 (stereo not given),-0.0433% (inactive),–
CCCCS(=O)(=O)N[C@@H](Cc1ccc(OCCCCC2CCNCC2)cc1)C(=O)O,-0.0138% [at 46 µM] (inactive),–
CC(C)(C)C(=O)Oc1ccc(S(=O)(=O)Nc2ccccc2C(=O)NCC(=O)O)cc1,0.111% [at 46 µM] (inactive),–
CC1=C(C/C=C(\C)CCC[C@H](C)CCC[C@H](C)CCCC(C)C)C(=O)c2ccccc2C1=O,-0.0204% [at 46 µM] (inactive),–
CCCCCCCCCC[N+](C)(C)[O-],-0.104% (inactive),–
CCC(=O)OCc1ccccc1,-0.159% (inactive),–
CC(C)COC(=O)c1ccc(N)cc1,0.0308% [at 46 µM] (inactive),–
CC(C(=O)O)c1cccc(Oc2ccccc2)c1 (stereo not given),0.0036% [at 18.6 µM] (inactive),–
CC(C)C(=O)OC(=O)C(C)C,-0.0546% (inactive),–
COc1cc(C(=O)OC(COCCC(C)C)CN2CCOCC2)cc(OC)c1OC (stereo not given),0.0497% [at 46 µM] (inactive),–
NC(=O)N1c2ccccc2CC(=O)c2ccccc21,-0.0215% [at 46 µM] (inactive),–
O=C(O)c1cn(C2CC2)c2cc(N3CCNCC3)c(F)cc2c1=O,0.0071% [at 18.6 µM] (inactive),–
CCCC(C)C(=O)OCC (stereo not given),-0.0168% (inactive),–

Compound,"fluorescence, % of fluorescein control",outcome
C=CN1CCCCCC1=O,0.0101% (inactive),–
CCOC(=O)CCC(=O)OCC,0.0053% (inactive),–
Nc1ccn([C@@H]2O[C@H](CO)[C@@H](O)C2(F)F)c(=O)n1,-0.0926% [at 46 µM] (inactive),–
OCCc1ccccn1,-0.229% (inactive),–
CC(CC=O)CC(C)(C)C (stereo not given),0.0318% (inactive),–
CCNS(=O)(=O)c1ccc(C)cc1,0.0399% [at 95.7 µM] (inactive),–
CCCCCC(C)N (stereo not given),-0.136% [at 46 µM] (inactive),–
CN(C)[C@@H]1C(=O)C(C(=O)NCN2CCCC2)=C(O)[C@@]2(O)C(=O)C3=C(O)c4c(O)cccc4[C@@](C)(O)C3C[C@@H]12 (stereo not given in full),–,inactive
CC(C)C1CCC(O)CC1 (stereo not given),-0.148% (inactive),–
CC(C)C[C@@H](N)C(=O)O,0.0363% [at 46 µM] (inactive),–
CC(C)CC(C)(N)C#N (stereo not given),0.0313% [at 95.7 µM] (inactive),–
NC(=O)N[C@@H](CCC(=O)O)C(=O)O,0.0119% [at 46 µM] (inactive),–
CCN1CCOCC1,-0.0186% (inactive),–
O=C(CO)[C@@H](O)[C@H](O)[C@@H](O)CO,-0.119% [at 46 µM] (inactive),–
CC1OC1C1CCC2(C)OC2C1 (stereo not given),0.0442% (inactive),–
O=C(O)Cc1csc(-c2ccc(Cl)cc2)n1,-0.0228% [at 46 µM] (inactive),–
CN1CCC(=C2c3ccccc3CCc3cccnc32)CC1,-0.0566% [at 46 µM] (inactive),–
C=CC(=O)OCCCl,-0.0723% [at 95.7 µM] (inactive),–
COc1ccccc1OCC1CNC(=O)O1 (stereo not given),0.0109% [at 46 µM] (inactive),–
CCC(C)(CCCC(C)C)OC(C)=O (stereo not given),0.0358% (inactive),–
